# An excerpt weighted towards active compounds, which were near 9.5% of everything screened.
# NPSR antag – antagonists of human neuropeptide S receptor cAMP signaling; AID 1461; Q6W5P4; 220,000 tested, 1% active; Potency, µM (highest dose often 38.3 µM), for inactives: at the top dose activity change, negative = inhibition, usual class: inhibitors; CHO-NPSR cells, cAMP TR-FRET, antagonist mode; also: nearly all actives have a fitted effect of over 50% in size
# Target sequence (Q6W5P4 whole entry, looked up): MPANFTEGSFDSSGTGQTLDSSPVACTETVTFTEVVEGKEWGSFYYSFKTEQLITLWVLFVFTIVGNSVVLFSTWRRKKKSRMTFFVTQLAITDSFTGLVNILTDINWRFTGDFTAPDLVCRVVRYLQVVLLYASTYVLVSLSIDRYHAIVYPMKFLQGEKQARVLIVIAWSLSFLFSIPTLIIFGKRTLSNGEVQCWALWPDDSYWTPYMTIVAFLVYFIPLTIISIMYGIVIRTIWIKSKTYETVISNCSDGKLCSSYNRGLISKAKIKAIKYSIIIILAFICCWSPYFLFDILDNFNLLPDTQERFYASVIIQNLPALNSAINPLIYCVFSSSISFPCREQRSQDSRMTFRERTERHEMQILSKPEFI
# HPGD block – inhibitors of human 15-hydroxyprostaglandin dehydrogenase (HPGD); purified HPGD, NADH fluorescence kinetic, PGE2 substrate; Potency, µM, for the others: at the highest dose activity change, negative = inhibition, usual class: inhibitors; 150,000 tested, 4.3% active; P15428; active = well fitted inhibition curve with a large enough effect, not every such curve was filed as active; inconclusive = small, poorly fitted or top-dose-only effect, or another doubt; inactive = no such curve, though single readings can be large or run the other way
#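 20 nM HPGD preincubated 15 min at room temperature with compound in 50 mM Tris-HCl pH 8, 0.01% Tween 20. Started with 1 mM NAD+ and 30 uM prostaglandin E2; NADH fluorescence (360/450 nm) read 5 times over 30-s intervals, last minus first.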
# Tau fluor counter – counter-screen for tau fibril formation inhibitors; Potency, µM (titrated, usually from 57.7 µM), for the others: at the highest dose activity change, negative = decrease; 280,000 tested, 0.93% active; tau K18 P301L Alexa594 fluorescence, heparin fibrillization; also: nearly all actives have a fitted effect of over 55% in size
#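 Human tau K18 P301L (15 uM unlabeled, 0.24 uM Alexa 594-labeled) in 100 mM sodium acetate pH 7 with 20 uM heparin, 6 hr at 37 C. ThT 30 uM added, 1 hr ambient; Alexa 594 FP and total fluorescence read at 555/632 nm.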
# ALDH1A1 inh – ALDH1A1 (human) enzyme inhibition; P00352; Purified ALDH1A1, NADH fluorescence, propionaldehyde substrate; Potency, µM (series often up to 75.3 µM), inactives show top-dose activity, negative = inhibition, hits mostly inhibitors; 220,000 tested, 7.3% active; AID 1030; active = well fitted inhibition curve with a large enough effect, not every such curve was filed as active; inconclusive = small, poorly fitted or top-dose-only effect, or another doubt; inactive = no such curve, though single readings can be large or run the other way;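 also: plate controls were no enzyme wells and a reference inhibitor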
# Tau FP inhib – tau fibrillization inhibition (FP); K18 P301L tau heparin fibrillization, Alexa594 FP, 6 h; Potency, µM (series often up to 57.7 µM), for the others: top-dose activity, negative = inhibition, usual class: inhibitors; 280,000 tested, 0.39% active; P10636; also: nearly all actives have a fitted effect of over 55% in size
# Target sequence (P10636 561-689 P618L limits assumed): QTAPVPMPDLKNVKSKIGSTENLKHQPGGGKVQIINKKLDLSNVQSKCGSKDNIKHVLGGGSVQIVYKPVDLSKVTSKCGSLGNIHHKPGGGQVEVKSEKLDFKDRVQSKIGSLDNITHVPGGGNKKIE
#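 Read-out: fluorescence polarization of Alexa 594-labeled tau (0.24 uM), 555 nm excitation, 632 nm emission. Mixtures held 15 uM unlabeled K18 P301L, compound and 20 uM heparin, pH 7 acetate buffer, incubated 6 hr at 37 C.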
# Tau fibril ThT – inhibitors of human tau fibril formation, thioflavin T binding; P10636; recombinant tau K18 P301L (four-repeat tau fragment), heparin-induced fibrillization, ThT fluorescence; Potency, µM (doses to about 57.4 µM), for the others: top-dose activity, negative = inhibition, usual class: inhibitors; 270,000 tested, 2.1% active; AID 1460; also: nearly all actives have a fitted effect of over 55% in size
#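 Recombinant human tau K18 fragment […] carrying P301L, 15 uM unlabeled plus 0.24 uM Alexa 594-labeled, was fibrillized with 20 uM heparin in 100 mM sodium acetate pH 7 for 6 hr at 37 C; 30 uM ThT fluorescence read after 1 hr.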
# Active calls of the source: *; ? = inconclusive; nt = no result given; ! = a repeat was not active; [ ] = remark or other dose. Unless noted, calls follow the shape of the dose curve; as a rule, active = well fitted curve in the direction sought with a large enough effect; inconclusive = small, poorly fitted or top-dose-only effect, or another doubt; inactive = no such curve, though single readings can be large; an effect the other way counts as inactive or inconclusive. Unless noted, % is scaled to controls: 0 for no effect and ±100 for the full control effect; potency is read from the fitted curve at half-maximal effect.
SMILES,NPSR antag,HPGD block,Tau fluor counter,ALDH1A1 inh,Tau FP inhib,Tau fibril ThT
NC(=O)C1CCN(/C=C2\C(=O)NC(=O)N(Cc3ccco3)C2=O)CC1,6%,nt,-16%,nt,?,?
NC(=S)c1cn(C2OC(CO)C(O)C2O)c2ncnc(N)c12 (centres undefined),-8%,nt,-13%,7.9µM*,-7%,?
Cc1o[nH]c(=O)c1C[C@H](N)C(=O)O,nt,4%,-11%,-4%,-5%,?
ClCCl,nt,-7%,nt,?,nt,nt
Cc1ccc(Cl)cc1NC(=O)Cn1c(=O)oc2cc(S(=O)(=O)N3CCCCCC3)ccc21,nt,nt,-3%,nt,?,17%
Cc1ccc(NC(=S)NCC2CCCO2)cc1 (centres undefined),-12%[46.1 µM],25µM*,-10%,-13%,-4%,-4%
O=C(O)CCn1cc(C=C2C(=O)NC(=S)NC2=O)c(-c2cc3ccccc3oc2=O)n1,-15%,nt,14%,?,6%,10%
Cc1ccccc1C(=O)Nc1sc2c(c1C(=O)O)CCC(C(C)(C)C)C2 (centres undefined),nt,nt,?,nt,-8%,20µM*
Cc1nn(Cc2ccccc2Cl)c(Cl)c1C(=O)O,-1%,nt,-4%,5%,11%,-2%
O=C(c1cccc(N2CCCC2=O)c1)N1CCC2(CC1)OCCO2,-1%[46.1 µM],-16%,-8%,?,-10%,-9%
CC/C(=C(\c1ccc(O)cc1)c1ccc(OCCN(C)C)cc1)c1ccccc1,10µM*,nt,?,nt,12%,?
O=C(O)[C@@H]1C[C@H]2C[C@@H](CP(=O)(O)O)CC[C@H]2CN1,nt,1%,-6%,0%,-2%,-8%
C[C@@H]1OC=C2[C@@H](O)[C@H]3O[C@H]3C(=O)[C@@]23[C@H]1[C@H]1C2=C([C@@H](O)[C@H]4O[C@@H]4C2=O)[C@@H]3O[C@@H]1C,nt,nt,?,12%[13.5 µM],?,?
CCCCCn1c(SCCCC)nc2c1c(=O)[nH]c(=O)n2C,-20%[46.1 µM],14µM*,-1%,20µM*,14%,-9%
O=Cc1cn(CCCOc2ccccc2)c2ccccc12,-10%,?,-18%,?,-10%,?
O=C1C=CC(=O)c2c(O)cccc21,nt,14µM*,7.1µM*[quencher],13µM*,?,11µM*
O=C(/C=C/c1ccc2c(c1)OCO2)c1c(O)n(CCc2ccccc2)c(=O)[nH]c1=O,?,nt,-11%,nt,0%,nt
Cc1ccc2c(c1)CC1(CN2C)C(=O)NC(=O)N(c2cc(C)ccc2C)C1=O (centres undefined),3%[46.1 µM],-16%,-20%,1.8µM*,-17%,?
COc1ccc(OC)c(N2C(=O)NC(=O)C3(Cc4cc(C)ccc4N(C)C3)C2=O)c1 (centres undefined),-20%[46.1 µM],-11%,-11%,?,1%,?
CN(C)c1ccc(/C=C/c2cc[n+](C)c3ccccc23)cc1,6.3µM*,nt,13%,4%,6%,16%
CCOC(=O)C1=C(NC(=S)NC(=O)c2ccccc2)c2ccccc2CC12CCCC2,?,-12%,-15%,22µM*,-5%,-8%
CC(=O)c1ccc2c(c1)C1C(Cl)C(Sc3ccccc3[N+](=O)[O-])CC1C(C(=O)O)N2 (centres undefined),-39%,?,?,1.8µM*,-2%,?
Oc1ccc(Cl)cc1Cl,nt,-10%,nt,-5%,nt,nt
COc1ccccc1-n1c(-c2ccoc2)nc2ccccc2c1=O,1%[46.1 µM],-11%,-6%,?,-4%,-10%
C=CCSc1nc2c(c(-c3ccsc3)c1C#N)CN(C)CC2,-37%,nt,20µM*[quencher],nt,?,14µM*
SMILES,NPSR antag,HPGD block,Tau fluor counter,ALDH1A1 inh,Tau FP inhib,Tau fibril ThT
Cc1nn(-c2ccccc2)c(Cl)c1/C=N\NC(=O)c1cnccn1,7%,-10%,-5%,-1%,?,-10%
Cc1ccccc1-n1nc(C)c2c1NC(=O)CSC2c1ccccc1C(F)(F)F (centres undefined),nt,nt,-12%,nt,-9%,-1%
CNc1ccc2oc(C[C@H]3O[C@]4(CC[C@H]3C)O[C@H]([C@H](C)C(=O)c3ccc[nH]3)[C@H](C)C[C@H]4C)nc2c1C(=O)O,nt,?,-18%,?,-4%,?
N[C@H](CP(=O)(O)O)C(=O)O,nt,-3%,-2%,-2%,5%,-4%
COc1ccc2c(c1)CC[C@@H]1[C@@H]2CC[C@]2(C)[C@@H](NCCCCCCN3C(=O)C=CC3=O)CC[C@@H]12,nt,nt,-5%,8%,1%,-12%
c1ccc(N2CCCC3(CCNCC3)C2)nc1,nt,-29%,nt,?,nt,nt
COc1ccc(-c2nc(CN3C(=O)CN=C(c4ccccc4)c4ccccc43)c(C)o2)cc1OC,nt,nt,-7%,nt,3%,-11%
Oc1cc(Cl)ccc1Cl,nt,-29%,nt,?,nt,nt
CC1CC(OP(O)(=S)c2ccc(N(C)C)cc2NC(=O)c2cccs2)CC(C)(C)C1 (centres undefined),-3%,nt,-17%,4µM*,?,?
O=[N+]([O-])c1ccc2c3c(cccc13)CC2,nt,-28%,nt,3.2µM*,nt,nt
CC(C)N1C(=O)/C(=C/C=C/c2ccco2)C(=O)N(Cc2ccco2)C1=O,?,32µM*,-30%,22µM*,?,28µM*
Cc1ccc(N2C(=O)NC(=O)/C(=C\c3ccc([N+](=O)[O-])o3)C2=O)cc1,-9%,nt,-15%,?,?,22µM*
O=C(Nc1ccccc1C(F)(F)F)c1cccn(Cc2ccccc2)c1=O,nt,nt,-16%,nt,-5%,-1%
CC1CC(=O)O1 (centres undefined),nt,-1%,nt,9%,nt,nt
O=C(c1cc2c(s1)CCCC2)N1CCC2(CC1)OCCO2,-11%[46.1 µM],25µM*,-9%,11µM*,0%,-15%
c1ccc(-c2ccc(C(c3ccccc3)n3ccnc3)cc2)cc1 (centres undefined),?,?,-11%,22µM*,10%,?
Clc1ccc(C(c2ccccc2Cl)C(Cl)(Cl)Cl)cc1 (centres undefined),nt,-6%,nt,22µM*,nt,nt
C=CCN=C=S,nt,6%,nt,-12%,nt,nt
